Reference: PubChem BioAssay (NCATS)
Inconclusive results are not listed. For some assays here: Potency and affinity values are given separately. The source made the active and inactive calls.

What was measured:
[1] = qHTS profiling of the MIPE4 collection as inhibitors of Plasmodium falciparum (DD2) proliferation (AID 743345; call rule not given here); conditions: P. falciparum Dd2 in erythrocytes, SYBR Green DNA, 72 h; at 28.5 µM (top of the series) unless noted
How it was run: (§1)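 Erythrocytes infected with P. falciparum (0.3% parasitemia, 2.5% hematocrit) incubated with compounds 72 h at 37 C, 5% CO2. Lysis with saponin/Triton buffer containing SYBR Green I, overnight at room temperature in the dark; DNA fluorescence (485/535 nm) normalised to 0.29 uM artemisinin and DMSO.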

[2] = qHTS profiling of the MIPE4 collection as inhibitors of Plasmodium falciparum (DD2) proliferation (Rep 2) (AID 743346; call rule not given here); conditions: P. falciparum Dd2 in erythrocytes, SYBR Green DNA, 72 h; at 28.5 µM (top of the series) unless noted
How it was run: as §1

[3] = qHTS profiling of the MIPE4 collection as inhibitors of Plasmodium falciparum (HB3) proliferation (AID 743347; call rule not given here); conditions: P. falciparum HB3 in erythrocytes, SYBR Green DNA, 72 h; at 28.5 µM (top of the series) unless noted
How it was run: as §1

[4] = Ebola virus entry assay, blue channel fluorescence
[5] = Ebola virus entry assay, green fluorescence channel
[6] = Ebola virus entry assay, ratio channel readout
[7] = Ebola virus entry assay, blue channel fluorescence; remark: listed apart in the source
[8] = Ebola virus entry cell assay, ratio channel
[9] = Immunotoxin (SS1P) sensitization/mitigation study. Vehicle arm (DMEM) (AID 1159513; call rule not given here)
[10] = Ebola virus entry assay, reporter ratio channel; AC50: Channel type: primary unless noted; outcome: Channel type: primary unless noted
[11] = Ebola virus entry assay, blue channel (ratio component)
[12] = Ebola virus entry reporter assay, green channel fluorescence
[13] = Ebola virus entry assay, blue channel fluorescence; remark: listed apart in the source
[14] = Ebola virus entry assay, ratio channel
[15] = Ebola virus entry assay, green channel fluorescence
[16] = qHTS assay for measurement of the activity of small molecule inhibitors on Zika virus induced Caspase-3 activity in human iPSC derived neural progenitor cells (hNPCs) (AID 1224857; active = well fitted inhibition curve with a large enough effect; note: nearly all actives have a fitted effect of over 65% in size)
How it was run: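 After overnight (16–20 h) culture at 350 cells/well, hNPCs get compound, then ZIKV 2 FFU/cell one hour later. Six hours on, Caspase-Glo 3/7 is added and luminescence measured.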

[17] = qHTS assay for measurement of the activity of small molecule inhibitors on Zika virus induced Caspase-3 activity in human astrocytoma cells (AID 1224859; active = well fitted inhibition curve with a large enough effect)
How it was run: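 Inhibition of Zika-induced caspase-3/7 activity: SNB-19 cells, 1 h compound pretreatment, ZIKV 2 FFU/cell for 6 h at 37 C, Caspase-Glo luminescence read-out.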

Nc1ccn(C[C@@H](CO)OCP(=O)(O)O)c(=O)n1
97.9% [at 9.64 µM]: parasite growth, % of control (lower = inhibition) [2]
inactive: outcome [4] | outcome [5] | outcome [6] | outcome [7] | outcome [8]
103% [at 9.64 µM]: parasite growth remaining, % of DMSO control (lower = more inhibition) [1]
81.6% [at 9.64 µM]: growth, % of control [3]

N#Cc1ccc(C(c2ccc(C#N)cc2)n2cncn2)cc1
inactive: outcome [4] | outcome [5] | outcome [6] | outcome [7] | outcome [8] | Potency [9]

NS(=O)(=O)c1cc(Cl)c(Cl)c(S(N)(=O)=O)c1
inactive: outcome [4] | outcome [5] | outcome [6] | outcome [7] | outcome [8]

CO[C@H]1C[C@@H]2CC[C@@H](C)[C@@](O)(O2)C(=O)C(=O)N2CCCC[C@@H]2C(=O)O[C@H]([C@@H](C)C[C@@H]2CC[C@H](O)[C@H](OC)C2)CC(=O)[C@H](C)C=C(C)[C@@H](O)[C@@H](OC)C(=O)[C@H](C)C[C@H](C)C=CC=CC=C1C
inactive: outcome [4] | outcome [5] | outcome [6] | outcome [10] inactive [Channel type: confirmation] | outcome [11] | outcome [8]

C[C@@H]1O[C@@H](O[C@H]2CC[C@@]3(C)[C@H](CC[C@@H]4[C@H]3C[C@@H](O)[C@]3(C)[C@@H](C5=CC(=O)OC5)CC[C@]43O)C2)C[C@H](O)[C@@H]1O[C@H]1C[C@H](O)[C@H](O[C@H]2C[C@H](O)[C@@H](O)[C@@H](C)O2)[C@H](C)O1 (stereo in doubt)
inactive: outcome [5] | outcome [6] | outcome [10] inactive [Channel type: confirmation] | outcome [11]
active: AC50 [4] 1 µM | AC50 [8] 0.794 µM

CCCCCCCCCCCCCCCC(=O)OCCC1CCN(CCCN2c3ccccc3Sc3ccc(S(=O)(=O)N(C)C)cc32)CC1
inactive: outcome [4] | outcome [5] | outcome [6] | outcome [7] | outcome [8]

CO[C@H]1C=CO[C@@]2(C)Oc3c(C)c(O)c4c(O)c(c(/C=N/N5CCN(C6CCCC6)CC5)c(O)c4c3C2=O)NC(=O)/C(C)=C\C=C[C@H](C)[C@H](O)[C@@H](C)[C@@H](O)[C@@H](C)[C@H](OC(C)=O)[C@@H]1C
inactive: outcome [4] | outcome [5] | outcome [6] | outcome [12] | outcome [8]

CCN1C(=O)NC(c2ccccc2)C1=O (centres undefined)
inactive: outcome [4] | outcome [5] | outcome [6] | outcome [7] | outcome [8]

Cc1c(N)nc([C@H](CC(N)=O)NC[C@H](N)C(N)=O)nc1C(=O)N[C@H](C(=O)N[C@H](C)[C@@H](O)[C@H](C)C(=O)N[C@H](C(=O)NCCc1nc(-c2nc(C(=O)NCCCCN=C(N)N)cs2)cs1)[C@@H](C)O)[C@@H](O[C@@H]1O[C@@H](CO)[C@@H](O)[C@H](O)[C@@H]1O[C@H]1O[C@H](CO)[C@@H](O)[C@H](OC(N)=O)[C@@H]1O)c1cnc[nH]1
inactive: outcome [4] | outcome [5] | outcome [6] | outcome [7] | outcome [8]

CC(C)[C@H]1C(=O)N2CCC[C@H]2[C@]2(O)O[C@](NC(=O)[C@@H]3C[C@@H]4c5cccc6[nH]cc(c56)C[C@H]4N(C)C3)(C(C)C)C(=O)N12
inactive: outcome [4] | outcome [5] | outcome [6] | outcome [12] | outcome [8]

CC(C)(C)NC[C@H](O)COc1ccccc1C1CCCC1
inactive: outcome [5] | outcome [12]
active: AC50 [4] 4.47 µM | AC50 [6] 3.55 µM | AC50 [8] 3.55 µM

CN1CCN(CCC=C2c3ccccc3Sc3ccc(S(=O)(=O)N(C)C)cc32)CC1
inactive: outcome [5] | outcome [10] inactive [Channel type: confirmation]
active: AC50 [4] 4.47 µM | AC50 [6] 4.47 µM | AC50 [8] 4.47 µM

CC(=O)O[C@H]1C(=O)[C@@]2(C)[C@H]([C@H](OC(=O)c3ccccc3)[C@]3(O)C[C@H](OC(=O)[C@H](O)[C@@H](NC(=O)c4ccccc4)c4ccccc4)C(C)=C1C3(C)C)[C@]1(OC(C)=O)CO[C@@H]1C[C@@H]2O
inactive: outcome [4] | outcome [5] | outcome [6] | outcome [12] | outcome [8]

CN1C(=O)C(O)N=C(c2ccccc2)c2cc(Cl)ccc21 (centres undefined)
inactive: outcome [4] | outcome [5] | outcome [6] | outcome [7] | outcome [8]

O=C(OC1C[C@@H]2CC3C[C@H](C1)N2CC3=O)c1c[nH]c2ccccc12 (some centres undefined)
inactive: outcome [4] | outcome [5] | outcome [6] | outcome [12] | outcome [8]

CCC[C@@H]1C[C@@H](C(=O)N[C@@H]([C@H]2O[C@H](SC)[C@H](O)[C@@H](O)[C@H]2O)[C@H](C)Cl)N(C)C1
inactive: outcome [4] | outcome [5] | outcome [6] | outcome [7] | outcome [8]

CC=CC1=C(C(=O)O)N2C(=O)[C@H](NC(=O)[C@H](N)c3ccc(O)cc3)[C@@H]2SC1
inactive: outcome [4] | outcome [5] | outcome [6] | outcome [7] | outcome [8]

CN(C)CCOc1ccc(/C(=C(/CCCl)c2ccccc2)c2ccccc2)cc1
inactive: outcome [5] | outcome [6] | outcome [10] inactive [Channel type: confirmation] | outcome [11]
active: AC50 [4] 4.47 µM | AC50 [8] 3.55 µM

CC(C)CN(C[C@@H](O)[C@H](Cc1ccccc1)NC(=O)O[C@H]1CO[C@H]2OCC[C@H]21)S(=O)(=O)c1ccc(N)cc1
inactive: outcome [4] | outcome [5] | outcome [6] | outcome [7] | outcome [8]

CC(C)C[C@H]1C(=O)N2CCC[C@H]2[C@]2(O)O[C@](NC(=O)[C@@H]3C=C4c5cccc6[nH]c(Br)c(c56)C[C@H]4N(C)C3)(C(C)C)C(=O)N12
inactive: outcome [4] | outcome [5] | outcome [6] | outcome [12] | outcome [8]

CCOC(=O)CCC(=O)O[C@H]1[C@H](O[C@@H]2[C@@H](C)[C@H](O[C@H]3C[C@@](C)(OC)[C@@H](O)[C@H](C)O3)[C@@H](C)C(=O)O[C@H](CC)[C@@](C)(O)[C@H](O)[C@@H](C)C(=O)[C@H](C)C[C@@]2(C)O)O[C@H](C)C[C@@H]1N(C)C
inactive: outcome [4] | outcome [5] | outcome [6] | outcome [12] | outcome [8]

CN1CCN(C(c2ccccc2)c2ccc(Cl)cc2)CC1 (centres undefined)
active: AC50 [4] 12.6 µM | AC50 [8] 10 µM
inactive: outcome [5] | outcome [6]

O=C(O[C@H]1CN2CCC1CC2)N1CCc2ccccc2[C@@H]1c1ccccc1
active: AC50 [4] 10 µM | AC50 [6] 7.95 µM | AC50 [8] 7.94 µM
inactive: outcome [5]

CC(=O)NC[C@H]1CN(c2ccc(N3CCOCC3)c(F)c2)C(=O)O1
inactive: outcome [4] | outcome [5] | outcome [6] | outcome [7] | outcome [8]

CCCC(C)(COC(N)=O)COC(N)=O
inactive: outcome [5] | outcome [6] | outcome [7] | outcome [8]

Nc1nc(/C(=C/CC(=O)O)C(=O)N[C@@H]2C(=O)N3C(C(=O)O)=CCS[C@H]23)cs1
inactive: outcome [5] | outcome [6] | outcome [7] | outcome [12] | outcome [8]

CN1C[C@H](C(=O)N[C@]2(C)O[C@@]3(O)[C@@H]4CCCN4C(=O)[C@H](Cc4ccccc4)N3C2=O)C=C2c3cccc4[nH]cc(c34)C[C@H]21
inactive: outcome [4] | outcome [5] | outcome [6] | outcome [8]

NC(=O)CC[C@@H]1NC(=O)[C@H](Cc2ccccc2)NC(=O)[C@H](Cc2ccc(O)cc2)NC(=O)[C@@H](N)CSSC[C@@H](C(=O)N2CCC[C@H]2C(=O)N[C@@H](CCCN=C(N)N)C(=O)NCC(N)=O)NC(=O)[C@H](CC(N)=O)NC1=O
inactive: outcome [4] | outcome [5] | outcome [7] | outcome [12] | outcome [8]

O=c1[nH]c(=O)n([C@H]2C[C@H](O)[C@@H](CO)O2)cc1F
inactive: outcome [5] | outcome [13] | outcome [14] | outcome [15] | outcome [7] | outcome [10] | outcome [11] | outcome [8]

COc1cc([C@@H]2c3cc4c(cc3C(O[C@@H]3O[C@@H]5CO[C@@H](C)O[C@H]5[C@H](O)[C@H]3O)C3COC(=O)[C@@H]32)OCO4)cc(OC)c1OP(=O)(O)O (some centres undefined)
inactive: outcome [5]
active: AC50 [4] 7.08 µM | AC50 [6] 7.08 µM | AC50 [8] 7.08 µM

O=C(O)C[C@H](O)C[C@H](O)/C=C/c1c(C2CC2)nc2ccccc2c1-c1ccc(F)cc1
inactive: outcome [4] | outcome [5] | outcome [6] | outcome [8]

CO[C@@]1(NC(=O)Cc2cccs2)C(=O)N2C(C(=O)O)=C(COC(N)=O)CS[C@@H]21
inactive: outcome [5] | outcome [6] | outcome [13] | outcome [14] | outcome [15] | outcome [7] | outcome [10] | outcome [11] | outcome [12] | outcome [8]

CC(C=CC1=C(C)CCCC1(C)C)=CC=CC(C)=CC(=O)O
inactive: outcome [4] | outcome [6] | outcome [7] | outcome [12] | outcome [8]

Nc1ccn([C@@H]2CS[C@H](CO)O2)c(=O)n1
inactive: outcome [5] | outcome [6] | outcome [7] | outcome [8]

NC(=O)COCCN1CCN(C(c2ccccc2)c2ccc(Cl)cc2)CC1 (centres undefined)
inactive: outcome [4] | outcome [6] | outcome [15] | outcome [7] | outcome [10] | outcome [11] | outcome [12] | outcome [8]

O=C1CN=C(c2ccccc2)c2cc([N+](=O)[O-])ccc2N1
inactive: outcome [5] | outcome [6] | outcome [13] | outcome [14] | outcome [15] | outcome [7] | outcome [10] | outcome [11] | outcome [12] | outcome [8] | outcome [16] | outcome [17]

COc1cccc2c1C(=O)c1c(O)c3c(c(O)c1C2=O)C[C@@](O)(C(C)=O)C[C@H]3O[C@H]1C[C@H](N)[C@H](O)[C@H](C)O1
active: AC50 [4] 6.31 µM | AC50 [6] 5.63 µM | AC50 [8] 5.62 µM
inactive: outcome [10] inactive [Channel type: confirmation] | outcome [11]

OCCN1CCN(CC/C=C2/c3ccccc3Sc3ccc(C(F)(F)F)cc32)CC1
active: AC50 [13] 3.55 µM

CCOc1cc(CC(=O)N[C@@H](CC(C)C)c2ccccc2N2CCCCC2)ccc1C(=O)O
inactive: outcome [5] | outcome [6] | outcome [7] | outcome [12] | outcome [8]
